Results on 21 compounds are retold here after PubChem BioAssay (EPA / NIEHS).

The source made the active and inactive calls. Rule for the calls: active = hit-call score of the fitted dose curve at least 0.9, where 1 is the maximum; inactive = score below 0.9.

Read-out in experiment [1]: growth arrest and DNA damage 45 (GADD45A), GADD45A (gene 1647)
Put plainly: LTEA_HepaRG_GADD45A: Life Technologies and Expression Analysis (LTEA) Assay for growth arrest and DNA damage 45 (GADD45A) using HepaRG (AID 2283458). The settings on record: mRNA level, 48 h; actives raise or lower the signal. Put shortly: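 Cells plated and cultured 48 h, switched to serum-free induction medium, then dosed for 48 h (100 uM top, half-log dilutions, 0.5% DMSO). RNA was isolated and transcript measured by Fluidigm qRT-PCR.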

Read-out in experiment [2]: Forkhead box O3 (FOXO3), FOXO3 (gene 2309)
Nature of the experiment: LTEA_HepaRG_FOXO3: Life Technologies and Expression Analysis (LTEA) Assay for Forkhead box O3 (FOXO3) using HepaRG (AID 2283459). The settings on record: mRNA level, 48 h; actives raise or lower the signal. Put shortly: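 HepaRG, 48 h post-dose; 8 conc., half-log from 100 uM, 0.5% DMSO, duplicates; serum-free induction medium. Readout: FOXO3 mRNA, TaqMan qRT-PCR, housekeeping-normalized. Bidirectional curve fit vs DMSO baseline.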

Read-out in experiment [3]: ABC Transporter (ABCB1), ABCB1 (gene 5243)
Nature of the experiment: LTEA_HepaRG_ABCB1: Life Technologies and Expression Analysis (LTEA) Assay for ABC Transporter (ABCB1) using HepaRG (AID 2283460). Particulars: mRNA level, 48 h; actives raise or lower the signal. Put shortly:
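Expression of ABCB1 was quantified by qRT-PCR against three housekeeping genes after human HepaRG cultures received test chemicals for 48 hours. Concentrations spanned eight half-log steps topping at 100 uM in 0.5% DMSO; gain or loss of signal was fitted relative to vehicle.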

Read-out in experiment [4]: growth arrest and DNA damage 45 (GADD45B), GADD45B (gene 4616)
Put plainly: LTEA_HepaRG_GADD45B: Life Technologies and Expression Analysis (LTEA) Assay for growth arrest and DNA damage 45 (GADD45B) using HepaRG (AID 2283461). The settings on record: mRNA level, 48 h; actives raise or lower the signal. Put shortly:
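Differentiated human HepaRG cells in serum-free induction medium exposed 48 h in duplicate to eight concentrations, top 100 uM, half-log steps, 0.5% DMSO. GADD45B mRNA by TaqMan qRT-PCR, normalized to ACTB, GAPDH, POLR2A; bidirectional fit versus DMSO.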

Read-out in experiment [5]: ABC Transporter (ABCC3), ABCC3 (gene 8714)
Nature of the experiment: LTEA_HepaRG_ABCC3: Life Technologies and Expression Analysis (LTEA) Assay for ABC Transporter (ABCC3) using HepaRG (AID 2283462). The settings on record: mRNA level, 48 h; actives raise or lower the signal. Put shortly:
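Differentiated human HepaRG cells exposed 48 h in serum-free induction medium, 0.5% DMSO vehicle, 8-point half-log series to 100 uM in duplicate. ABCC3 mRNA by qRT-PCR, normalised to ACTB, GAPDH, POLR2A; bidirectional fit vs DMSO.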

Read-out in experiment [6]: ABC Transporter (ABCB11), ABCB11 (gene 8647)
Nature of the experiment: LTEA_HepaRG_ABCB11: Life Technologies and Expression Analysis (LTEA) Assay for ABC Transporter (ABCB11) using HepaRG (AID 2283463). The settings on record: mRNA level, 48 h; actives raise or lower the signal. Put shortly: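 ABCB11 transcript levels are read by Fluidigm TaqMan qRT-PCR after 48 h chemical treatment of human HepaRG cells. Concentrations span 100 uM downward in half-log steps with 0.5% DMSO; gain or loss is fitted against DMSO controls.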

Read-out in experiment [7]: ABC Transporter (ABCC2), ABCC2 (gene 1244)
Put plainly: LTEA_HepaRG_ABCC2: Life Technologies and Expression Analysis (LTEA) Assay for ABC Transporter (ABCC2) using HepaRG (AID 2283464). The settings on record: mRNA level, 48 h; actives raise or lower the signal. Put shortly: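 Differentiated HepaRG cells in serum-free induction medium exposed 48 h to eight half-log concentrations up to 100 uM, 0.5% DMSO, in duplicate. ABCC2 mRNA measured by qRT-PCR (TaqMan, Fluidigm), normalized to ACTB, GAPDH and POLR2A. Fitted in both directions against DMSO.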

Read-out in experiment [8]: Broad substrate specificity ATP-binding cassette transporter ABCG2 (Homo sapiens) (UniProt Q9UNQ0)
Nature of the experiment: LTEA_HepaRG_ABCG2: Life Technologies and Expression Analysis (LTEA) Assay for ABC Transporter (ABCG2) using HepaRG (AID 2283465). Particulars: mRNA level, 48 h; actives raise or lower the signal. Put shortly:
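Read-out is ABCG2 mRNA induction or loss quantified by qRT-PCR after 48 h chemical treatment of human HepaRG cells, normalized to three housekeeping genes. Concentrations reached 100 uM top in half-log steps; fitting was bidirectional against 0.5% DMSO.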

Read-out in experiment [9]: ATP-citrate lyase (ACLY), ACLY (gene 47)
Put plainly: LTEA_HepaRG_ACLY: Life Technologies and Expression Analysis (LTEA) Assay for ATP-citrate lyase (ACLY) using HepaRG (AID 2283466). Particulars: mRNA level, 48 h; actives raise or lower the signal. Put shortly:
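HepaRG, 48 h exposure, 8-pt half-log dilutions (top 100 uM), 0.5% DMSO. Readout: ACLY mRNA, TaqMan qRT-PCR, housekeeping-normalized (ACTB/GAPDH/POLR2A). Bidirectional curve fit vs DMSO.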

Experiment [10] is described as follows: CEETOX_H295R_TESTO: CeeTox H295R High-throughput Steroidogenesis Assay for Testosterone (TESTO) (AID 2283457). Particulars: actives raise or lower the signal. Put shortly: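 H295R adrenal cells, passage ≤10, exposed to chemicals for 48 h. Testosterone in medium measured by MTBE extraction and HPLC-MS/MS against a 7-point standard curve. Bidirectional fit versus DMSO; MTT viability checked in the same wells.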

The term AC50 denotes the concentration giving half of the maximal activity seen.

Sequence of Broad substrate specificity ATP-binding cassette transporter ABCG2 (Homo sapiens) (Q9UNQ0 whole entry, looked up): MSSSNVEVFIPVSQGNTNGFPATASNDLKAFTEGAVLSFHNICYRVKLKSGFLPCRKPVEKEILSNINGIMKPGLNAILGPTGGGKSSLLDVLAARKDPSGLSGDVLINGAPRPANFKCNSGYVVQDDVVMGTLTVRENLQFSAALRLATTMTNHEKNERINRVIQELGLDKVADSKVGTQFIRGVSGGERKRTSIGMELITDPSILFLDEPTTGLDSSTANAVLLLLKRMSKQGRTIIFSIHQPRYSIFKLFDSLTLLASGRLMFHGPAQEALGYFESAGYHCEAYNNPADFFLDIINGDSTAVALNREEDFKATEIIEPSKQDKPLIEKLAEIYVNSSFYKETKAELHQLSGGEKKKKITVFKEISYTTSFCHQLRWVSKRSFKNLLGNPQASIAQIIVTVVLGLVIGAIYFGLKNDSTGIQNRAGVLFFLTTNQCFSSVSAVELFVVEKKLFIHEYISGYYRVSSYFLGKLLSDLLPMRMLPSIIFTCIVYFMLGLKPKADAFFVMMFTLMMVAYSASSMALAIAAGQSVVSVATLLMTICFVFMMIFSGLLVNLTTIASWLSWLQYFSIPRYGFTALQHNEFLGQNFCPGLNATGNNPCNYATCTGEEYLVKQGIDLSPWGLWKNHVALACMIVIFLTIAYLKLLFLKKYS

As for `CN(C)C(=O)NC1(c2ccccc2)CCN(CCC[C@]2(c3ccc(Cl)c(Cl)c3)CCCN(C(=O)c3ccccc3)C2)CC1`, the AC50 in experiment [1] is 12.5 µM (active); in [4], 20.3 µM (active); in [6], 23.6 µM (active); in experiment [7], 19.4 µM (active). For the same compound, the outcome in [2], in [3] and in experiment [5] was inactive.

For the compound `CS(=O)(=O)c1ccc([C@@H](C[C@H]2CCC(=O)C2)C(=O)Nc2cnccn2)cc1Cl`, the AC50 was 1.28 µM (active) in experiment [1]; 9.92 µM (active) in experiment [2]; 1.54 µM (active) in [3]; 11 µM (active) in experiment [6]; 12.5 µM (active) in experiment [7]. For the same compound, the result in [4] and in experiment [5] was inactive.

Turning to `Cc1cc(Cc2ccc(N)c(C)c2)ccc1N`, the result in experiment [1], in experiment [2], in [4], in experiment [5] and in experiment [6] was inactive. In addition, the values for the AC50 in experiment [3] and in [7] were 33.6 µM (active) and 50 µM (active), respectively.

`NC1CCCCC1`: the outcome in experiment [1], in [2], in experiment [3], in experiment [4], in [5] and in [6] was inactive. Besides, the compound was called inactive in [7] and in experiment [8].

With `O=C1O[C@H]([C@H](O)CO)C(O)=C1O`, the result in [1], in [2], in experiment [3], in [4], in experiment [5] and in experiment [6] was inactive. The compound was called inactive in experiment [7] and in experiment [8].

For the compound `O=C(N[C@@H](c1ccccc1)[C@@H]1CCCCN1)c1cccc(C(F)(F)F)c1Cl`, the result in experiment [1] and in experiment [8] was inactive. The AC50 in experiment [2] was 73.4 µM (active); in experiment [3], 89.9 µM (active); in experiment [4], 50 µM (active); in experiment [5], 12.9 µM (active); in experiment [6], 24.1 µM (active); in experiment [7], 78.1 µM (active).

Consider `OCC(CO)n1cnc(-c2ccc(F)cc2)c1-c1ccnc(Oc2ccccc2)n1`, for which the outcome in experiment [1], in [2], in experiment [4], in experiment [5], in experiment [6] and in experiment [9] was inactive. The AC50 is 20 µM (active) in experiment [3], 24.7 µM (active) in experiment [7] and 16 µM (active) in experiment [8].

Take `Cc1c(C)c2c(c(C)c1O)CCC(C)(COc1ccc(CC3SC(=O)NC3=O)cc1)O2` (stereo unspecified): the compound was called inactive in experiment [10], in experiment [3], in experiment [5], in experiment [8] and in experiment [9]. Also, the AC50 in [2] was 88.4 µM (active); in experiment [4], 37.7 µM (active); in [6], 15.8 µM (active); in experiment [7], 93.7 µM (active).

For the compound `CC(=O)OCC(COC(C)=O)OC(C)=O`, the compound was called inactive in [1], in [2], in experiment [3], in experiment [4], in experiment [5] and in [6]. Besides, the compound was classed as inactive in experiment [7] and in experiment [8].

For the compound `CCOCCOCCO`, the compound was classed as inactive in experiment [1], in experiment [2], in experiment [3], in [4], in [5] and in experiment [6]. Also, the compound was classed as inactive in experiment [7], in [8] and in [9].

As to `CC(=O)OC1CC(C)OC(C)O1` (stereo unspecified), the compound was called inactive in experiment [1], in experiment [2], in experiment [3], in experiment [4], in experiment [5] and in experiment [6]. Further, the compound was classed as inactive in [7] and in experiment [8].

For the compound `COC(=O)CCCC(=O)OC`, the result in [1], in [2], in [3], in experiment [4], in [6] and in [7] was inactive. For the same compound, the compound was called inactive in [8]. In [5], the AC50 was 0.263 µM (active).

`CCCCc1nc2cccnc2n1Cc1ccc(-c2ccccc2-c2nnn[nH]2)cc1`: the compound was classed as inactive in [1], in experiment [2], in [4] and in experiment [5]. Moreover, the figures for the AC50 in [3], in [6] and in experiment [7] were 50 µM (active), 89.8 µM (active) and 50 µM (active), respectively.

For the compound `O=C(NS(=O)(=O)/C=C/c1cccs1)c1ccc(F)cc1Br`, the compound was classed as inactive in experiment [1], in [2], in experiment [4] and in [5]. For the same compound, the AC50 in [3] was 13.2 µM (active); in experiment [6], 50 µM (active); in experiment [7] it was 7.3 µM (active).

Take `C=CCCCCCCCCCCCC`: the compound was called inactive in experiment [1], in [2], in experiment [3], in [4], in experiment [5] and in experiment [6]. For the same compound, the compound was called inactive in experiment [7] and in [8].

`O=C(O)c1cccnc1`: the outcome in [1], in experiment [2], in experiment [3], in [4], in experiment [5] and in experiment [6] was inactive. In addition, the result in [7] and in [8] was inactive.

As to `O=C(Oc1ccccc1)c1cccc(C(=O)Oc2ccccc2)c1`, the compound was classed as inactive in experiment [10], in experiment [2], in experiment [3], in experiment [4], in experiment [5] and in [6]. Further, the call in [7] and in experiment [8] was inactive.

With `CCCC[C@H]1CN(CC2CCOCC2)C(=O)OC12CCN(C1(C)CCN(C(=O)c3c(C)ncnc3C)CC1)CC2`, the result in [1], in [2], in experiment [3], in experiment [4], in [5] and in [6] was inactive. In addition, the call in experiment [7] was inactive.

On to `COc1ccc(C(=O)Nc2nc3ccccc3c(NCc3ccccc3)c2C#N)cc1`, for which the result in experiment [1], in experiment [2], in experiment [3], in experiment [5] and in experiment [7] was inactive. The AC50 in experiment [4] was 16 µM (active); in experiment [6], 13.3 µM (active).

On to `CCCCCCCCCC[N+](C)(C)[O-]`, for which the outcome in experiment [10], in [1], in experiment [2], in experiment [3], in experiment [4] and in [5] was inactive. For the same compound, the call in experiment [6], in [7] and in [9] was inactive.

With `CC1=C(C)S(=O)(=O)CCS1(=O)=O`, the call in experiment [10], in experiment [1], in [7] and in experiment [8] was inactive. Moreover, the AC50 is 14.7 µM (active) in [2]; 50 µM (active) in experiment [3]; 88.8 µM (active) in experiment [4]; 0.171 µM (active) in [5]; 81 µM (active) in experiment [6].
